# Assay results published in PubChem BioAssay (NCATS).
# Results filed as inconclusive are left out. Entries that show only a call come without a potency. Activity calls are given as the source filed them. The call rests on the fitted dose curve; in most records, active means well fitted curve in the direction sought with a large enough effect; inconclusive means small, poorly fitted or top-dose-only effect, or another doubt; inactive means no such curve, though single readings can be large; an effect the other way counts as inactive or inconclusive.
# Columns and labels:
# [1] = target: Glutathione peroxidase 1 (Homo sapiens) (UniProt P07203); test: Primary qHTS Assay for Inhibitors of Recombinant Selenoprotein Glutathione Peroxidase 1 (GPX1) (AID 1845191); further: nearly all actives have a fitted effect of over 65% in size
# Sequence of Glutathione peroxidase 1 (Homo sapiens) (P07203 whole entry, looked up): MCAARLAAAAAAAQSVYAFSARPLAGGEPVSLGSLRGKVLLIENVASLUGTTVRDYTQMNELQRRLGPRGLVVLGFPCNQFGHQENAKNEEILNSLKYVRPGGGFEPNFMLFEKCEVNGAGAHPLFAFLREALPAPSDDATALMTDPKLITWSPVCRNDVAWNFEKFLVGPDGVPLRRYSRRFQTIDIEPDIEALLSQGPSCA
# How it was run: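 Recombinant GPX1 (10 nM final) was preincubated with compound for 30 min at room temperature, then reacted with 1 mM GSH, 0.5 mM CHP, 0.5 mM NADPH and 100 nM glutathione reductase; NADPH fluorescence (340/450 nm) was read at 0 and 15 min.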
# [2] = target: Phospholipid hydroperoxide glutathione peroxidase GPX4 (Homo sapiens) (UniProt P36969); test: Primary qHTS Assay for Inhibitors of Recombinant Selenoprotein Glutathione Peroxidase 4 (GPX4) (AID 1845192); further: nearly all actives have a fitted effect of over 65% in size; on activity change, negative = inhibition: series mostly up to about 50 µM
# Sequence of Phospholipid hydroperoxide glutathione peroxidase GPX4 (Homo sapiens) (P36969 whole entry, looked up): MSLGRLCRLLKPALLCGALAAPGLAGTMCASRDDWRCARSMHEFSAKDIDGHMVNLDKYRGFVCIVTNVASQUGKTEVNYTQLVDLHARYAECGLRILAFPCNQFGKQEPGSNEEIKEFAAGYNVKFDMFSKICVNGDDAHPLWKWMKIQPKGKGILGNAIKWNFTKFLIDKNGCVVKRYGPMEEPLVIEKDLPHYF
# How it was run: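 GR-coupled readout: 100 nM GR, 1 mM GSH, 0.5 mM NADPH; NADPH fluorescence (ex 340/em 450 nm) read at t=0 and after 15 min RT. GPX4 200 nM, preincubated 30 min with compound; substrate 0.5 mM CHP.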
# [3] = target: Luciferin 4-monooxygenase (Photinus pyralis) (UniProt P08659); test: Primary firefly luciferase (FLuc) qHTS assay for identification of artifact compounds. (AID 1845220); further: nearly all actives have a fitted effect of over 60% in size; further: potency means the concentration at half of the fitted maximal effect; on activity change, negative = inhibition: series mostly up to about 54 µM
# How it was run: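 Reaction readout was CCD-imaged luminescence, taken 5 min after adding 10 nM purified firefly enzyme to compound-treated wells holding 10 uM luciferin and ATP in pH 7.6 buffer.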
# [4] = Primary fluorescence-based thiol-reactive (MSTI) qHTS assay for identification of artifact compounds. (AID 1845221); further: nearly all actives have a fitted effect of over 65% in size; further: potency means the concentration at half of the fitted maximal effect;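 on activity change, negative = thiol reactive: series mostly up to about 54 µM; thiol-reactive compounds lower the probe fluorescence signal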
# How it was run: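 First, 4 uM MSTI in 2% DMSO/PBS pH 7.4 was dispensed; next, compounds were added; then plates sat 1 h at room temperature without light. Finally, emission at 598 nm was recorded.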
# [5] = test system: Nanoluciferase (engineered Oplophorus gracilirostris luciferase); test: Primary Nanoluciferase (NLuc) qHTS assay for identification of artifact compounds. (AID 1845222);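 further: NLuc secreted into diluted conditioned medium of S16 cells; series mostly up to about 54 µM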
# How it was run: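 Concentration-response data were obtained by luminescence after 5 min with Nano-Glo substrate at 1:100. The enzyme was diluted S16 NLuc-expressing cell medium, preincubated with compound for 15 min at RT. Curves were fitted with a 4-parameter Hill model.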
# [6] = Primary redox qHTS assay for identification of artifact compounds. (AID 1845223)
# How it was run: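 Amplex Red (25 uM) and HRP (250 mU/mL) in HBSS, with compounds for 15 min, then 250 uM DTT for 30 min, room temperature, dark. Fluorescence 525/598 nm read; normalized to DMSO and 10 uM DA3003; Hill fit.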
SMILES,Potency [1],Potency [2],Potency [3],Potency [4],Potency [5],Potency [6],"activity change, negative = inhibition [3]","activity change, negative = thiol reactive [4]","activity, negative = inhibition [5]",redox activity (% of DA3003) [6],outcome [3]
CC(=O)O[C@@H]1C(=O)C(C)=C(CCC(C)CC(=O)O)[C@@]2(C)CCCC(C)(C)C12 (stereo partly specified),inactive,inactive,inactive,inactive,inactive,inactive,,,,,
COc1ccc(-n2c(SCC#N)nc3sc4c(c3c2=O)CCCC4)cc1,inactive,inactive,inactive,inactive,inactive,inactive,,,,,
C[C@@H]1O[C@@H](O[C@H]2[C@H](O[C@H]3[C@H](O[C@H]4CC[C@@]5(C)C(CC[C@]6(C)C5CC=C5[C@@H]7CC(C)(C)C[C@@H](O)[C@]7(C)CC[C@]56C)[C@@]4(C)CO)O[C@H](C(=O)O)[C@@H](O)[C@@H]3O)O[C@H](C(=O)O)[C@H](O)[C@@H]2O)[C@H](O)[C@H](O)[C@H]1O (stereo partly specified),inactive,inactive,,,,,0.9% [at 11.6 µM] (inactive),68.8% [at 11.5 µM] (inactive),0% [at 11.6 µM] (inactive),-2.66% [at 11.5 µM] (inactive),
CC(C)c1ccc2c(c1)[C@H](O)CC1[C@@](C)(C(=O)O)CCC[C@]21C (stereo partly specified),inactive,inactive,inactive,inactive,inactive,inactive,,,,,
CC(C)CC(=O)OC[C@@]1(O)C[C@@]23CC[C@H]4[C@@](C)(CCC[C@@]4(C)C(=O)O)[C@@H]2CC[C@@H]1C3,inactive,inactive,inactive,inactive,inactive,inactive,,,,,
CC(=O)NCC1CN(c2ccc(-c3ccc(CNCc4cn[nH]n4)cc3)c(F)c2)C(=O)O1 (stereo unspecified),inactive,inactive,inactive,inactive,inactive,inactive,,,,,
CC1=CC(=O)CC(C)(C)C1CCC(C)O[C@@H]1O[C@H](CO)[C@@H](O)[C@H](O)[C@H]1O (stereo partly specified),inactive,inactive,inactive,9.27 µM (active),inactive,inactive,,,,,
CC(C)c1ccc2c(c1)C(=O)CC1C(C)(C(=O)O)CCCC21C (stereo unspecified),inactive,inactive,inactive,inactive,inactive,inactive,,,,,
O=C(O[C@@H]1O[C@H](CO)[C@@H](O)[C@H](O)[C@H]1O)c1ccccc1,inactive,inactive,inactive,23.8 µM (active),inactive,inactive,,,,,
CC(C)C1(O)NC(=O)C(CC2(O)c3ccccc3N3C(=O)C(C)(C)NC32)n2c1nc1ccccc1c2=O (stereo unspecified),inactive,inactive,inactive,inactive,inactive,inactive,,,,,
CC1(C)CC=C(C#Cc2ccccc2)c2cc(/C=C/c3ccc(C(=O)O)cc3)ccc21,inactive,inactive,10.7 µM (active),inactive,inactive,inactive,,,,,
CC(CNS(=O)(=O)C(C)C)c1ccc(-c2ccc(C#N)cc2)cc1 (stereo unspecified),inactive,inactive,inactive,inactive,inactive,inactive,,,,,
C[C@@H]1O[C@@H](O[C@H]2[C@H](O[C@H]3[C@H](O[C@H]4CC[C@@]5(C)C(CC[C@]6(C)C5CC=C5[C@@H]7CC(C)(C)C[C@@H](O)[C@]7(C)CC[C@]56C)[C@@]4(C)CO)O[C@H](C(=O)O)[C@@H](O)[C@@H]3O)O[C@H](CO)[C@H](O)[C@@H]2O)[C@H](O)[C@H](O)[C@H]1O (stereo partly specified),inactive,inactive,,,,,0.671% [at 11.6 µM] (inactive),67.3% [at 11.5 µM] (inactive),4.57% [at 11.6 µM] (inactive),10.7% [at 11.5 µM] (inactive),
C=CC1(C)CC=C2C(CCC3C(C)(C(=O)O)CCCC23C)C1 (stereo unspecified),inactive,inactive,inactive,inactive,inactive,inactive,,,,,
COC(=O)C1C(c2ccc(O)cc2)C(C(=O)O)C1c1ccc(O)cc1 (stereo unspecified),inactive,inactive,inactive,inactive,inactive,inactive,,,,,
CCC(C)(C)C1CCc2c(sc(NC(=O)c3ccc(Br)cc3)c2C#N)C1 (stereo unspecified),inactive,inactive,inactive,inactive,inactive,inactive,,,,,
COc1ccc(Oc2c(Cl)cnn(C3c4ccccc4-c4ccccc43)c2=O)cc1,inactive,inactive,inactive,inactive,inactive,inactive,,,,,
COc1cccc(C)c1C(=O)O[C@@H]1C[C@H](O[C@H]2[C@H](O)C[C@H](O[C@@H]3CCC[C@H]4[C@H]3C=C[C@@H]3CCCC/C=C/[C@H]5C=C(C(=O)O)[C@@H](C)C[C@@]56OC(=O)C(=C6O)OC(=O)[C@@]34C)O[C@@H]2C)O[C@H](C)[C@H]1O,inactive,inactive,,,,,4.15% [at 11.6 µM] (inactive),170% [at 11.5 µM] (inactive),4.95% [at 11.6 µM] (inactive),-8.49% [at 11.5 µM] (inactive),

SMILES,Potency [1],Potency [2],Potency [3],Potency [4],Potency [5],Potency [6],"activity change, negative = inhibition [3]","activity change, negative = thiol reactive [4]","activity, negative = inhibition [5]",redox activity (% of DA3003) [6],outcome [3]
COc1cc(-c2ccc(O)cc2)c(OC)c(O)c1C1=CC(=O)OC1CC(=O)O (stereo unspecified),inactive,inactive,inactive,inactive,inactive,inactive,,,,,
C=C1C(OC(C)=O)CCC2(C)CCC(C(C)(C)O)CC12 (stereo unspecified),inactive,inactive,inactive,inactive,inactive,inactive,,,,,
C#CCCCn1cc(-c2cccc3c2N[C@@H](C)CC(=O)N3)cn1,inactive,inactive,inactive,inactive,inactive,inactive,,,,,
C[C@]1(OC(=O)/C=C/c2ccc(O)cc2)C[C@@H](O)[C@]2(O)C=CO[C@@H](O[C@@H]3O[C@H](CO)[C@@H](O)[C@H](O)[C@H]3O)C12 (stereo partly specified),inactive,inactive,inactive,inactive,inactive,inactive,,,,,
O=C(/C=C/c1ccccc1)O[C@@H]1[C@@H](CO)O[C@@](CO)(O[C@H]2O[C@H](CO)[C@@H](O)[C@H](O)[C@H]2O)[C@H]1O,inactive,inactive,inactive,2.92 µM (active),inactive,inactive,,,,,
Cc1nnc(-c2ccc3occ(-c4ccc(S(C)=O)cc4)c3c2)o1 (stereo unspecified),inactive,inactive,inactive,inactive,inactive,inactive,,,,,
O=C(COCC(=O)N1CCN(C(c2ccccc2)c2ccccc2)CC1)Nc1ccc(Cl)cc1C(=O)O,inactive,inactive,inactive,inactive,inactive,inactive,,,,,
CC(C)(CC(=O)N1CCCC1)NCC(=O)N1C[C@@H](F)C[C@H]1C#N,inactive,inactive,inactive,inactive,inactive,inactive,,,,,
CC1=CC[C@@]2(C)CC[C@@](O)(C(C)C)[C@@H]2[C@@H](O)C1,inactive,inactive,inactive,inactive,inactive,inactive,,,,,
CC1C2=CC(=O)OC2(O)CC2C1CCC1C(C)(C)CCC(O)C21C (stereo unspecified),inactive,inactive,inactive,inactive,inactive,inactive,,,,,
Cc1c(-c2ccc3c(c2)OCO3)oc2ccc(C(O)C(C)O)cc12 (stereo unspecified),inactive,inactive,1.17 µM (active),inactive,inactive,inactive,,,,,
CC(=O)OCC(Cc1ccccc1)NC(=O)C(Cc1ccccc1)NC(=O)c1ccccc1 (stereo unspecified),inactive,inactive,inactive,inactive,inactive,inactive,,,,,
CC1(C)CC[C@]2(C(=O)O)CC[C@]3(C)C(=CCC4[C@@]5(C)CC[C@H](O[C@H]6O[C@H](C(=O)O)[C@@H](O)[C@H](O[C@@H]7O[C@H](CO)[C@H](O)[C@H](O)[C@H]7O)[C@H]6O)C(C)(C)C5CC[C@]43C)[C@@H]2C1 (stereo partly specified),inactive,inactive,,,,,1.03% [at 11.6 µM] (inactive),239% [at 11.5 µM] (inactive),2.24% [at 11.6 µM] (inactive),8.43% [at 11.5 µM] (inactive),
CC(=O)OC(C)C(C)(O)C(=O)O[C@@H]1CC[C@]2(C)CC(=O)C(=C(C)C)C[C@H]2[C@]1(C)OC(C)=O (stereo partly specified),inactive,inactive,inactive,inactive,inactive,inactive,,,,,
C/C=C(\C)C(=O)OC1CC2C(CC=C3CC(OC4CC(OC)C(OC5CC(OC)C(OC6CC(OC)C(OC7CC(OC)C(OC8CC(OC)C(OC9OC(CO)C(O)C(O)C9O)C(C)O8)C(C)O7)C(C)O6)C(C)O5)C(C)O4)CCC32C)C2(O)CCC(C(C)=O)C12C (stereo unspecified),inactive,inactive,,,,,2.55% [at 11.6 µM] (inactive),7.96% [at 11.5 µM] (inactive),4.2% [at 11.6 µM] (inactive),12.2% [at 11.5 µM] (inactive),
COc1cc(Nc2nc3c(s2)CCCC3c2ccccc2)ccc1-n1cnc(C)c1 (stereo unspecified),inactive,inactive,,,,,,-6.96% [at 11.5 µM] (inactive),4.88% [at 11.6 µM] (inactive),-0.384% [at 11.5 µM] (inactive),inactive [at 11.6 µM]
COC(=O)CCC1(C)C(C(C)(C)O)C(O)CC2(C)Oc3c(C)c4c(c(OC)c3CC21)C(=O)OC4 (stereo unspecified),inactive,inactive,inactive,inactive,inactive,inactive,,,,,
COC(=O)C1=CO[C@@H](O[C@@H]2O[C@H](CO)[C@@H](O)[C@H](O)[C@H]2O)[C@@H]2[C@@H](CO)[C@@H](O)C(O)[C@H]12 (stereo partly specified),inactive,inactive,inactive,inactive,inactive,inactive,,,,,
